The campaign covered roughly 320,000 compounds. About 740 (0.23%) were called active. Inconclusive results (about 2%) are left out. This excerpt belongs to a sample that is enriched for actives. Unmarked numbers belong to inactive results. Calls follow the shape of the dose curve; as a rule, active = well fitted activation curve with a large enough effect; inconclusive = small, poorly fitted or top-dose-only effect; inactive = no such curve, though single readings can be large or run the other way.
assay: qHTS Assay for Small Molecule Inhibitors of Mitochondrial Division or Activators of Mitochondrial Fusion; also: nearly all actives have a fitted effect of over 45% in size; as to growth rescue (activation): % of control where 0% means no effect; settings: S. cerevisiae fusion-defective mutant growth rescue, CellTiterGlo 48 h; series mostly up to 46.1 µM; growth rescue (activation): at the top concentration
Excerpt: NIH Chemical Genomics Center [NCGC] NIH Molecular Libraries Probe Production centers Network [MLPCN] MLPCN Grant: MH081279-01 Assay Submitter (PI): Jodi M. Nunnari NCGC Assay Overview: The budding yeast S. cerevisiae is a powerful system to study mitochondrial fusion. Unlike other organisms, yeast cells without functional mitochondrial DNA (mtDNA) can be propagated and studied as long as they maintain a mitochondrial compartment and are provided with a fermentable carbon source. When mitochondrial fusion is blocked in yeast, mitochondrial tubules rapidly fragment and division continues unopposed. Under conditions where fusion is compromised in mammalian cells, nearly identical changes in mitochondrial structure have been observed. Thus, these findings indicate that steady state mitochondrial structure in cells is a characteristic and specific indicator of fusion activity. Mounting evidence has pointed to a connection between mitochondrial dynamics and apoptosis in mammalian cells. These studies indicate that in mammalian cells mitochondrial dynamics are more integrated into cellular processes than in yeast cells and have evolved not only to distribute the organelle but also to aid in the regulation of cellular homeostasis. Mitochondrial fusion proteins attenuate apoptosis by inhibiting the release of cytochrome c from mitochondria, in part by controlling cristae structures. Thus, small molecules that inhibit mitochondrial […] may promote apoptosis and potentially act as novel chemotherapeutics and stimulation of apoptosis has become an attractive target of anti-cancer therapies. To identify inhibitors of mitochondrial division, we exploit the growth phenotypes of mitochondrial fusion-defective mutants. The temperature sensitive fusion alleles, such as fzo1-1 and mgm1-5, cause mitochondrial membranes to fragment in cells under non-permissive conditions and cells lose mtDNA, and are unable to grow in the presence of non-fermentable carbon source glycerol. Inhibiting mitochondrial division rescues growth. We have developed and optimized a luminescence cell viability assay in 1536 well format for the identification of inhibitors in the yeast mitochondrial fusion-defective assay.
The yeast glycerol stocks where kindly supplied by the laboratory of Dr. Jodi Nunnari, University of California, Davis. All yeast glycerol stock solutions were stored in single use aliquots at -80C. The CellTiterGlo luminescence reagent, containing luciferase and luciferin, were purchased from Promega, and the reagents were stored according to manufacturer's instructions. The Buffer components for the YPEG yeast growth medium were purchased from Sigma-Aldrich (St. Louis, MO). YPEG growth medium: 1% (w/v) yeast extract, 2% (w/v) Bacto-peptone, 3% Ethanol, 3% glycerol, 0.4mM Tryptophan, 0.36mM Adenine. qHTS Assay Protocol: 1.#Dispense 2.5 ul yeast growth medium per 1536 well plate. 2.#Transfer 23 nl per well of compound to plate. 3.#Dispense 2.5 ul yeast solution at appropriate seeding density per well. 4.#Incubate for 48 hours at 37C. 5.#Dispense 5 ul of CellTiterGlow solution per well. 6.#Incubate at ambient for 10 minutes. 7.#Read using bio-luminescence protocol on Viewlux.
Potency is read from the fitted curve at half-maximal effect.

| Structure (SMILES) | growth rescue (activation) | Potency |
| --- | --- | --- |
| CN(C)C(=O)c1ccc(NC(=O)c2ccccc2-c2ccccc2)cc1 | -1.29% |  |
| CCN1C(=O)[C@@H]2[C@@H](c3ccc(-c4cccc(Cl)c4)cc3)N3CCC[C@@]3(C(=O)OC)[C@@H]2C1=O | 21.1% |  |
| O=C(NCc1cccnc1)Nc1cccc(NC(=O)NCc2cccnc2)c1F | -4.47% |  |
| COc1ccc([C@H]2CC(=O)C=C(c3ccc(C)cc3)C2)cc1 | 25.8% |  |
| CCCCCc1ccc(-c2ccc(OCC)cc2)nc1 | -3.67% |  |
| COC(=O)c1cc(S(=O)(=O)NCC2CCN(Cc3ccc(Cl)cc3)CC2)cn1C | 4.02% |  |
| CCCC[C@]12Cc3cc(OC)c(OC)cc3C(O1)C1=C(CC3(CCCCC3)OC1=O)O2 | -0.167% [at 9.22 µM] |  |
| CC1CCN(C(=O)c2ccc(CSc3ccc(Cl)cc3)cc2)CC1 | 19.4% |  |
| O=C(Nc1cccc(-c2nc3ccccc3o2)c1)c1cccc(Br)c1 | 1.19% |  |
| CCCC1=Nc2cc(C(=O)NCCN3CCCC3)ccc2Sc2ccccc21 | -5.25% |  |
| O=C(NCCCCCCCCCNC(=O)C(F)(F)F)C(F)(F)F | 3.56% |  |
| Cc1ccc(NC(=O)Cn2nnc3sc4c(c3c2=O)CCC(C)C4)cc1 (configuration not stated) | -0.959% |  |
| COc1ccccc1N(C)S(=O)(=O)c1ccc(C(=O)NC2CCCCCC2)cc1 | -3.35% |  |
| O=C(CN1CCSCC1)N/N=C/c1ccc(F)cc1 | -0.82% |  |
| CCOC(=O)[C@@H]1[C@H]2COc3ccc(Br)cc3[C@H]2N2C(=O)N(c3ccc(Cl)cc3)C(=O)[C@@]12C | 9.23% |  |
| COc1cc(C2CC(=O)c3cnc(NC(C)=O)nc3C2)cc(OC)c1OC (configuration not stated) | 0.0051% |  |
| CCc1nccn1CCC(=O)N1CCCC(N2CCN(c3ccccc3F)CC2)C1 (configuration not stated) | -10.1% |  |
| COc1cc(OC)cc(-c2c(-c3cccs3)c3cc(-c4ccc(OC)nc4)ccc3n2C)c1 | -3.31% |  |
| COCCNC(=S)N/N=C/c1c(C)[nH]c2ccccc12 | -4.82% |  |
| COc1cccc(C(=O)NCCS(=O)(=O)NCC2CCCO2)c1 (configuration not stated) | -4.41% |  |
| Cc1ccc(C(=O)OC(C)CN2CCOCC2)cc1 (configuration not stated) |  | 22.4 µM (active) |
| CCOC(=O)C1=C(c2ccccc2)NC(=O)NC1c1cc(OC)c(OC)cc1OC (configuration not stated) | 5.15% |  |
| CCCC1=Nc2cc(C(=O)NCc3ccco3)ccc2Sc2ccccc21 |  | 31.6 µM (active) |
| CC(CN1CCOCC1)OC(=O)c1ccc(Cl)cc1Cl (configuration not stated) | -1.69% |  |
| CC1CC2C3CCC4=CC(=O)C=C[C@]4(C)[C@@]3(F)[C@@H](O)C[C@]2(C)[C@@]1(O)C(=O)CO (some centres not stated) | -2.79% |  |
| Cc1cc(C)cc(C(=O)OCC(=O)NCCNC(=O)COC(=O)c2cc(C)cc(C)c2)c1 | 2.13% |  |

| Structure (SMILES) | growth rescue (activation) | Potency |
| --- | --- | --- |
| COc1ccccc1-n1cnc2cc(C(=O)NCC3CCCO3)ccc21 (configuration not stated) | 0.667% |  |
| COC(=O)CN1C(=O)[C@H]2[C@@H](C3CC3)N3C(=O)CN(Cc4ccc(-c5ccccc5)cc4)C(=O)[C@@]3(Cc3ccccc3)[C@H]2C1=O | 4.79% |  |
| CN(C)C(=O)c1ccc2c(c1)C1C3CCC(C3)C1C(c1ccccc1)N2 (configuration not stated) |  | 12.6 µM (active) |
| CCC(=O)c1ccc(OCC(=O)Nc2ccc(N3CCCCC3)cc2)cc1 | 0.121% |  |
| COc1ccccc1-n1c(-c2ccc(C)cc2)cn2c3c(=O)n(C)c(=O)n(C)c3nc12 | 4.07% |  |
| O=C(Nc1ncc2c(n1)CC(c1ccco1)CC2=O)c1ccc(Cl)cc1 (configuration not stated) | 6.99% |  |
| CN(C)c1cc2c(Nc3ccc4c(cnn4Cc4ccccc4)c3)ncnc2cn1 |  | 18.4 µM (active) |
| COc1ccc(CNC(=O)CNC(=O)c2sc3ccccc3c2Cl)cc1OC | -3.78% |  |
| CC1CCN(c2ccc(-c3ccc(NC(=O)c4ccco4)cc3)nn2)CC1 | 13.5% |  |
| Cc1ccsc1/C=C1\SC(N2CCOCC2)=NC1=O | 1.79% |  |
| CC(C)OC(=O)c1c(NC(=O)c2ccco2)sc2c1CCCC2 | 0.828% |  |
| CN(c1ccccc1)S(=O)(=O)c1cc(C(=O)OCC(=O)N2CCN(C(=O)c3ccco3)CC2)ccc1Cl | 5.81% |  |
| Cc1cccc(-c2nc(Nc3ccc(O)cc3)c3ccccc3n2)c1 |  | 35.5 µM (active) |
| CCCC(C)NC(=O)C1CCN(C(=O)C2CC(=O)N(c3ccc(C)cc3)C2)CC1 (configuration not stated) | -4.72% |  |
| COCCCNC(=O)c1ccc(CNS(=O)(=O)c2ccc(NC(C)=O)cc2)cc1 |  | 0.631 µM (active) |
| O=C(N/N=C/c1c(Cl)[nH]c2ccccc12)c1sc2ccccc2c1Cl |  | 15.8 µM (active) |
| C=C(C)C1CC=C(C)/C(=N\NC(=O)CNc2ccccc2OC)C1 (configuration not stated) | 24.6% |  |
| O=C1CSC(=O)N1CCOCCN1C(=O)CSC1=O | -3.76% |  |
| COc1ccc(C2CC(=O)Nc3c2c(=O)nc2c(C)cccn32)cc1OC (configuration not stated) | -1.37% |  |
| CN(C)/C=C1/Nc2ccccc2C1=O | -0.406% |  |
| Cc1ccc(NC(=O)CSc2sc3c(O)cc(=O)[nH]c3c2C#N)cc1C | -6.97% |  |
| CN(C)c1ccc(C(CNC(=O)c2ccc(F)cc2)c2c[nH]c3ccccc23)cc1 (configuration not stated) |  | 15.8 µM (active) |
| Cc1ccc(N2CCN(/N=C/c3cccs3)CC2)cc1 | -2.37% |  |
| O=C(NC1CCCC1)C1CC(=O)N(c2ccc(F)cc2)C1 (configuration not stated) | 0.703% |  |
| O=c1c(Cl)c(NCc2ccc(F)cc2Cl)cnn1C12CC3CC(CC(C3)C1)C2 | 3.54% |  |
| CC(=O)Nc1ccc(S(=O)(=O)NCCc2ccccc2)cc1 | -2.71% |  |
